Whole data set: some 39,000 sequences, median “fluorescence intensity (a.u.)” near 4,300, cut for the highest 2% near 39,000. The entries come from a sample that favours the highest values as a whole.
target: T1, OsSMF1 (Oryza sativa, UniProt Q6ZLB0 1-436); assay: protein-binding microarray (RPBM); PBS, 2% BSA, 51.3 ng/ul salmon testes DNA, 50 uM zinc acetate, 200 nM TF, 25 C, 1 h; high values mean tight binding; conditions: protein: recombinant; tags: N-terminal polyhistidine and DsRed monomer fusion (pET32a); chain copies: 2; label: CyDye5-dUTP incorporated in the synthesized complementary strand; 3' TTTTT single-stranded linker to array surface; dsDNA, one strand shown
T1 sequence: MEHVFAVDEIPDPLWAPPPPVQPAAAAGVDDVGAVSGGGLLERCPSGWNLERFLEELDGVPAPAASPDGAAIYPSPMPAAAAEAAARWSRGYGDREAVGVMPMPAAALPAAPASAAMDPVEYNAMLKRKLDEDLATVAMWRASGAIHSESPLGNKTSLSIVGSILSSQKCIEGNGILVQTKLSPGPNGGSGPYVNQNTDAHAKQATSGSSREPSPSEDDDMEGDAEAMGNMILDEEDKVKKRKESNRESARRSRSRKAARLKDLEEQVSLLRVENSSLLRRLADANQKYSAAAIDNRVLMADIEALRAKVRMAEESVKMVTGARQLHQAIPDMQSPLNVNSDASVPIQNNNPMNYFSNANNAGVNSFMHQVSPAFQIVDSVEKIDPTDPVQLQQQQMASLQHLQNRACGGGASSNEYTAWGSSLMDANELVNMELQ
Summary of the method: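 Polyhistidine-tagged DsRed fusions of transcription factors, joined at the N-terminus, were expressed in E. coli BL21-CodonPlus and isolated on Ni–NTA. They were incubated at 200 nM for 1 h at 25 °C on a custom Agilent array, double-stranded and BSA-blocked, in PBS with 2% BSA, salmon testes DNA and 50 µM zinc acetate. The binding signal is per-feature fluorescence intensity (arbitrary units) read on an Axon 4000B scanner after washing.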

Sequence | binding signal
CAGTAAGCTAGCAAACAAACACACAAGAATATTTGTGATCCGGAGTCACCTAGTGCAG | 39900 fluorescence intensity (a.u.)
GCCTAATTACATCATGATTTGACAATGTTGTGCTACAGTACGGAGTCACCTAGTGCAG | 4210 fluorescence intensity (a.u.)
AGAAGTATTTCTGCGTCATTGTTGGAAATTATATTTCTAGCGGAGTCACCTAGTGCAG | 3650 fluorescence intensity (a.u.)
GTTAACAGTAAGTTATTCTTTGAACTCCATATATTTGTTCCGGAGTCACCTAGTGCAG | 3440 fluorescence intensity (a.u.)
AACTTTGTTGTTGATGACGTTTTCAGTTGAAGTCGTTCACCGGAGTCACCTAGTGCAG | 7120 fluorescence intensity (a.u.)
ATTGCTTTATATGGTTATTTAAGTTTATTTTGCATCCCTACGGAGTCACCTAGTGCAG | 22600 fluorescence intensity (a.u.)
CATTTTGTACTTTGACAAGTATTTAATATTTGCCAGTAGTCGGAGTCACCTAGTGCAG | 65100 fluorescence intensity (a.u.)
GCAATCTTTGCCTTGGTCCTCTTGAAGTCTTTGGCGGTATCGGAGTCACCTAGTGCAG | 27700 fluorescence intensity (a.u.)
TCCCCTCGCGGCGAACGCGCGCGCGCAACGAGAAGCCAAGCGGAGTCACCTAGTGCAG | 3200 fluorescence intensity (a.u.)
TTAAAACGCATCAAGATTATAAGAGCCAAGAGAAATTGCACGGAGTCACCTAGTGCAG | 3520 fluorescence intensity (a.u.)
TTGAATGGTGATGTAACTTGCATGGTTCTACACTTGATGACGGAGTCACCTAGTGCAG | 3610 fluorescence intensity (a.u.)
TTTTATTTCTACTGCCACGTAGGTGCCACGTCAACGCCACCGGAGTCACCTAGTGCAG | 49800 fluorescence intensity (a.u.)
CTGTCCATTGATCTGTCCCTGGCAGCGACGTGACGTCCCACGGAGTCACCTAGTGCAG | 4890 fluorescence intensity (a.u.)
GAGAGGGGAAGGGCGCTAGTAAGAAGCGCTAAGGGATGAGCGGAGTCACCTAGTGCAG | 3180 fluorescence intensity (a.u.)
CGGAATGTCTCCGCGGAAGATGCCCAAGGAATCGCCTGGCCGGAGTCACCTAGTGCAG | 39500 fluorescence intensity (a.u.)
AGAAATTGAATTGCTTGCTACAGAGAAGCTAGAAGAGTTTCGGAGTCACCTAGTGCAG | 64800 fluorescence intensity (a.u.)
GTGTGCCGCCGCCGCTGACTCCGGAGGGAGAGGACGAGCTCGGAGTCACCTAGTGCAG | 3320 fluorescence intensity (a.u.)
CCCACATCGCTCCGCGTCATTAGATTTAGCACTTTATCTTCGGAGTCACCTAGTGCAG | 5240 fluorescence intensity (a.u.)
GACACTTACAAGCACTGCGGCGTTACCATTTTATGGAACTCGGAGTCACCTAGTGCAG | 3220 fluorescence intensity (a.u.)
CAACACCCAACCCCAATTGGTCGCGGTGGGTCGGACGGACCGGAGTCACCTAGTGCAG | 34900 fluorescence intensity (a.u.)
CTCACTGGTATGCTCACCACCACTTTAAGACTGTGTTTGTCGGAGTCACCTAGTGCAG | 3730 fluorescence intensity (a.u.)
TATTTGTATTATGTTGCAAATGTTGCAATATATATATTTACGGAGTCACCTAGTGCAG | 15300 fluorescence intensity (a.u.)
CGCACTTCCGTCGCCTCCCCGCATCGCGTCGTACAACGGGCGGAGTCACCTAGTGCAG | 18300 fluorescence intensity (a.u.)

Sequence | binding signal
TTCGGCGCAAATTTCTAATCATGATGTAATATAATTAGCTCGGAGTCACCTAGTGCAG | 3270 fluorescence intensity (a.u.)
GATTGAAACATCAAGGACTAAACTGAGTCTCAGATGAAACCGGAGTCACCTAGTGCAG | 58100 fluorescence intensity (a.u.)
TCTTACAGCGCGCGTGTTCGTTCGAACGATTCTCTTCTTCCGGAGTCACCTAGTGCAG | 51900 fluorescence intensity (a.u.)
TCTCTTCCCCTCTCCGCGCCGCCCTCCGCCCCGCCCGCGGCGGAGTCACCTAGTGCAG | 3270 fluorescence intensity (a.u.)
ACCGAGTAGATCACTTCCGTGCAAGTTGGTTGACAAGTATCGGAGTCACCTAGTGCAG | 3480 fluorescence intensity (a.u.)
GCGGCGCATCCAGGAGGTTGAGTCGAGCACGCCACCGCTGCGGAGTCACCTAGTGCAG | 3420 fluorescence intensity (a.u.)
AACGTGCCACTTTACCTGACGTGATGAAACAATATTATCACGGAGTCACCTAGTGCAG | 3320 fluorescence intensity (a.u.)
TAGGTTAGTGGTGGCTGGGTCGTCACGTCATTGCATTGCACGGAGTCACCTAGTGCAG | 3270 fluorescence intensity (a.u.)
CCGAGTCAATACTGCCACGTAGCGCGCCACGTCAGCGAAACGGAGTCACCTAGTGCAG | 26300 fluorescence intensity (a.u.)
CGCTGCGGGGAGTCGGCGCTTCGTCGGAGGCGGCGGGGCGCGGAGTCACCTAGTGCAG | 3230 fluorescence intensity (a.u.)
AAACTTATTTGGCCATGGTGTCATCGGGGTTGGCGTTTAGCGGAGTCACCTAGTGCAG | 3860 fluorescence intensity (a.u.)
AAAACCTGACTTTGCATCATTAGACGATTTGTCCATTGAACGGAGTCACCTAGTGCAG | 3160 fluorescence intensity (a.u.)
TTTTAGCCTCCTTTTGGTTAATCTTTGTTTGATCCAAGAACGGAGTCACCTAGTGCAG | 10200 fluorescence intensity (a.u.)
GAAGTGGCGGCCCTTGGCGGAGAGAATGGCATGGCGAGAGCGGAGTCACCTAGTGCAG | 65100 fluorescence intensity (a.u.)
GCCCGCCCGTCCCGTCCGACGTCCGCGTCACGCACGCGCGCGGAGTCACCTAGTGCAG | 7940 fluorescence intensity (a.u.)
ATCCATTGCTGCTTTCAGCTGAGTCACCAACTCCTATCCACGGAGTCACCTAGTGCAG | 14100 fluorescence intensity (a.u.)
ATTCTTTTACCGCGTTGATGAATCGGATTCGTTCCGGTTTCGGAGTCACCTAGTGCAG | 3360 fluorescence intensity (a.u.)
ATTTTATTATTCTTGCAGATCAAATTGCCACGTAAGCGTCCGGAGTCACCTAGTGCAG | 47800 fluorescence intensity (a.u.)
TTTATCAAAGCGTCATATATCAATGACCAGAGGTACAACACGGAGTCACCTAGTGCAG | 3940 fluorescence intensity (a.u.)
TGGTCACTGCAGCAGGTTCAGGACAAAGCAACCTGTTTCTCGGAGTCACCTAGTGCAG | 3600 fluorescence intensity (a.u.)
CAGCTACCTCAGCGCCAACCGGACTGGCGCTGAGGTGGGACGGAGTCACCTAGTGCAG | 39200 fluorescence intensity (a.u.)
TGGCTATACTATTGAACTTGCTCTCGTGGGACCCACATACCGGAGTCACCTAGTGCAG | 3680 fluorescence intensity (a.u.)

Source: article PMC7819943, “Rice protein-binding microarrays: a tool to detect cis-acting elements near promoter regions in rice”
